Inconclusive results are not listed. Calls of active or inactive are those of the source. The call rests on the fitted dose curve; in most records, active means well fitted curve in the direction sought with a large enough effect; inconclusive means small, poorly fitted or top-dose-only effect, or another doubt; inactive means no such curve, though single readings can be large or run the other way.
Potency means the concentration at half of the fitted maximal effect.

This test in a line: qHTS for differential inhibitors of proliferation of Plasmodium falciparum line HB3 (AID 1886).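 Further: parasites grown with compound for 72 h before SYBR Green readout.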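 On activity change, negative = inhibition: plate controls were vehicle for no effect and reference inhibitor for full effect.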 Particulars: Potency: Plasmodium falciparum HB3 proliferation inhibition; series mostly up to 28.7 µM; activity change, negative = inhibition: at the top concentration. (In general: qHTS replaces the single test concentration by a dilution series.)
With `O=C(O)/C(=C/c1c(C(=O)O)[nH]c2cc(Cl)cc(Cl)c12)c1ccccc1`, the “activity change, negative = inhibition” value is -11.5% (inactive). As to `CC1=C(/C=C/C(C)=C/C=C/C(C)=C\C(=O)O)C(C)(C)CCC1`, the Potency was 10 µM (active). With `O=C(O)CCC(=O)N1CCCC1C(=O)O` (stereo unspecified), the “activity change, negative = inhibition” value is 1.22% (inactive).

As for `N=C(N)c1ccccc1`, the “activity change, negative = inhibition” value was -6.46% (inactive). Take `Cc1nc(N=Nc2ccc(S(=O)(=O)O)cc2S(=O)(=O)O)c(COP(=O)(O)O)c(C=O)c1O`: the “activity change, negative = inhibition” value was -6.01% (inactive). On the same count and under the same terms, the result for `N=S(=O)(O)Cc1noc2ccccc12` reads -16.5% (inactive). The same measure, in the same setting: the result for `O=[N+]([O-])c1cccc2cn[nH]c12` reads -6.58% (inactive); that for `C[C@@H](NCCc1ccc(O)cc1)[C@@H](O)c1ccc(O)cc1`, 0.663% (inactive); that for `CC[N+](CC)(CC)CC(=O)Nc1c(C)cccc1C`, -6.44% (inactive).

Consider `O=C(O)C1=CCCNC1`, for which the “activity change, negative = inhibition” value is 12.7% (inactive). Same read-out and setting: next, `CNc1cc(NS(=O)(=O)c2ccc(N)cc2)nc(NC)n1`: -8.62% (inactive). As for `CN1C2CCC1CC(OC(c1ccccc1)c1ccccc1)C2` (stereo unspecified), the Potency was 6.31 µM (active). Regarding `NC/C=C\C(=O)O`, the “activity change, negative = inhibition” value is -1.24% (inactive). In the case of `CN1CCN(c2nc3cc(C(F)(F)F)ccc3n3cccc23)CC1`, the Potency is 11.2 µM (active). As to `CCSC(=N)N`, the “activity change, negative = inhibition” value is -10.2% (inactive). Take `Nc1ccc(-c2nc3ccc(-c4nc5ccc(N)cc5[nH]4)cc3[nH]2)cc1`: the Potency is 0.794 µM (active).

For the compound `O=C(O)c1cccnc1C(=O)O`, the “activity change, negative = inhibition” value was 0.0641% (inactive).

In the case of `c1ccc(CN2CCC3(CCCc4ccccc43)CC2)cc1`, the Potency is 7.94 µM (active). On to `NS(=O)(=O)c1cccc2c1c([N+](=O)[O-])cc1nc(O)c(O)nc12`, for which the “activity change, negative = inhibition” value is -17.7% (inactive). Take `Cc1nc(N=Nc2ccc(C(=O)O)cc2)c(COP(=O)(O)O)c(C=O)c1O`: the “activity change, negative = inhibition” value was 7.9% (inactive). Regarding `N[C@@H](CCC(=O)N[C@H](CSN=O)C(=O)NCC(=O)O)C(=O)O`, the “activity change, negative = inhibition” value was -1.17% (inactive). With `CCCCCCC/C=C\CCCCCCCCC(=O)O`, the “activity change, negative = inhibition” value was -8.87% (inactive). Still for that read-out and setting: the result for `NCCCCN=C(N)N` reads -27% (inactive); that for `Cc1cc2c(cc1Cl)N(C(=O)Nc1ccnc3ccccc13)CC2`, -22.9% (inactive); that for `CC(=O)NNC(=O)N1Cc2ccccc2Oc2ccc(Cl)cc21`, -7.21% (inactive). Same read-out and setting: next, `CC1CCN(CC[C@H]2CCCN2S(=O)(=O)c2cccc(O)c2)CC1`: -17.3% (inactive). Regarding `Cn1c(=O)[nH]c2ncn(C)c2c1=O`, the Potency is 12.6 µM (active). For `O=c1[nH]ccc2c(O)cccc12`, the “activity change, negative = inhibition” value is -5.23% (inactive).

Consider `O=c1onc2n1-c1cc(Br)ccc1OC2`, for which the “activity change, negative = inhibition” value is -23% (inactive).

Regarding `CSC(=N)N`, the “activity change, negative = inhibition” value was -9.8% (inactive). On the same count and under the same terms, next, `O=C(O)C1=CCCN(CCON=C(c2ccccc2)c2ccccc2)C1`: -22.3% (inactive).

The values above are taken from PubChem BioAssay (NCATS).
